High-throughput results deposited in PubChem BioAssay by National Center for Advancing Translational Sciences (NCATS).
CtBP-E1A inh: qHTS Assay for Inhibitors of the CtBP/E1A Interaction. CtBP / adenovirus E1A interaction (AlphaScreen). AlphaScreen GST-E1A/His-CtBP binding, 1536-well; stronger effect = lower value. activity change, % (concentration not given with the values). 340,000 compounds, 0.49% hits. AID 651724, 2012; in the data active = activity change below about -65%; inconclusive = mostly about -30% to -63%
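Homogeneous bead-based format: GST-tagged E1A captured on glutathione donor beads, His-tagged CtBP on nickel acceptor beads; compounds precede bead addition by 2 h at 37 °C.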
Six1-Eya2 blk: qHTS Assay for Inhibitors of the Six1/Eya2 Interaction | Homeobox protein SIX1 (Homo sapiens) + Protein phosphatase EYA2 (Homo sapiens), … | AlphaScreen GST-Six1/His-Eya2 binding, biochemical; stronger effect = lower value | activity change, % (test concentration not listed) | 360,000 compounds, 0.56% hits | AID 651725, 2012; in the data active = activity change below about -65%; inconclusive = mostly about -30% to -63%
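Six1/Eya2 binding was read as AlphaScreen signal after compounds were pinned into GST-Six1 plus His-tagged Eya2 (5X stock 250/500 nM) in pH 8.0 Tris/NaCl/TCEP buffer, beads added, then incubated 1 h, 37 C, dark.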
RORg inh: qHTS for inhibitors of ROR gamma transcriptional activity. Nuclear receptor ROR-gamma (Mus musculus), P51450. Drosophila S2 Gal4-RORgamma UAS-luciferase reporter, 20 h. Potency, µM (highest dose often 53.6 µM), for inactives: at the top dose activity change, negative = inhibition, usual class: inhibitors. 310,000 compounds, 5.4% hits. AID 2551, 2010; also: potency is read from the fitted curve at half-maximal effect; nearly all actives have a fitted effect of over 60% in size
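Luminescence from a UAS-regulated Photinus luciferase reporter in stably transfected Drosophila Schneider cells is measured; decreased signal marks ROR gamma inhibition. Fusion expression is induced by 700 uM copper sulfate for 20 hr.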
VP16 counter: VP16 counterscreen qHTS for inhibitors of ROR gamma transcriptional activity; 310,000 compounds, 3.5% hits; Drosophila S2 Gal4-VP16 UAS-luciferase, luminescence, 20 h; Potency, µM (highest dose often 53.6 µM), without a hit: at the highest dose activity, negative = inhibition, actives largely listed as inhibitors;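 also: Gal4-VP16 expression switched on by copper sulfate through the metallothionein promoter; potency is read from the fitted curve at half-maximal effect; nearly all actives have a fitted effect of over 50% in size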
PKM2 act: qHTS Assay for Activators of Human Muscle isoform 2 Pyruvate Kinase. Pyruvate kinase PKM (Homo sapiens), P14618. purified PKM2, Kinase-Glo ATP luminescence, activation; response scale: 0% is enzyme alone, no compound. Potency, µM (titrated, usually from 57.5 µM), for inactives: at the highest dose activation, usual class: activators. 260,000 compounds, 0.34% hits; also: potency is read from the fitted curve at half-maximal effect; nearly all actives have a fitted effect of over 55% in size
Target sequence (P14618 whole entry, looked up, canonical isoform): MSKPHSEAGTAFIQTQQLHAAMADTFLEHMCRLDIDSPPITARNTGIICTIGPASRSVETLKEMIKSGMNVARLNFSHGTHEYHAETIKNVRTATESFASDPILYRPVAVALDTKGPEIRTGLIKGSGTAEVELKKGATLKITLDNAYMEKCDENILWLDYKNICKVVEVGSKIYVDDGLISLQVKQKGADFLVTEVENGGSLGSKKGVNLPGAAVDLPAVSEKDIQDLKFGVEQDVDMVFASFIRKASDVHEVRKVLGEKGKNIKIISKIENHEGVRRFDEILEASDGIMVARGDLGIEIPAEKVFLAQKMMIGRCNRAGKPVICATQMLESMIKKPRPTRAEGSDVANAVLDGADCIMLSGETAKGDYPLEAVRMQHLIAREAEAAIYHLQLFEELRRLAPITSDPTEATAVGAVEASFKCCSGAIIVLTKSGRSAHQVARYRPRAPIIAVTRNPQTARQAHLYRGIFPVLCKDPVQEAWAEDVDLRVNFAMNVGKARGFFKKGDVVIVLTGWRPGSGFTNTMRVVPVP
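Kinase-Glo luminescence reports ATP generated from ADP (0.1 mM) and PEP (0.5 mM) by purified hPK-M2 after 1 h at room temperature, pH 7.2 imidazole buffer; intermediate enzyme activity allows detecting inhibitors and activators.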
Active calls of the source: *; ? = inconclusive; nt = not tested or not shown; [ ] = another dose, or the depositor's remark. Sampled rows, rich in hits. Any-hit rate of the full collection: about 5.6%. Unless noted, calls follow the shape of the dose curve; as a rule, active = well fitted curve in the direction sought with a large enough effect; inconclusive = small, poorly fitted or top-dose-only effect, or another doubt; inactive = no such curve, though single readings can be large; an effect the other way counts as inactive or inconclusive. % is scaled to controls: 0 for no effect and ±100 for the full control effect.

SMILES | CtBP-E1A inh | Six1-Eya2 blk | RORg inh | VP16 counter | PKM2 act
N#CC1=C(N)SC(N)=C(C#N)C1c1cccc(Oc2ccccc2)c1 | -22.3 | -21.2 | ? | ? | 2.3%
C=C(C)Cn1c(=S)[nH]c2ccccc2c1=O | 1.8 | 5.4 | 3.98µM* | 11.2µM* | -1.7%
Cc1nn(-c2ccccc2)c(Cl)c1CN(C(=O)CCl)c1ccc(Cl)cc1 | -0.6 | 1.9 | -7.4%[10 µM] | ? | -0.6%
NC(=O)Cn1cnc2nc3n(c2c1=O)CCC3 | -8.5 | 9.6 | 10.1% | 5.9%[10 µM] | -5.2%
COc1ccccc1-c1ccc(=O)n(CC(=O)NC2CCc3ccccc32)n1 (stereo unspecified) | -1.5 | -0.1 | 3.55µM* | ? | 9.7%
COC(=O)c1ccccc1NC(=S)NC(=O)COc1ccc(C)cc1 | 2.2 | 5.4 | nt | nt | nt
O=C(NC(=S)NNC(=O)c1ccccc1[N+](=O)[O-])c1ccc(Br)cc1 | -0.9 | 7.0 | 6.31µM* | 6.31µM* | 0.6%[11.5 µM]
O=C(c1ccccc1NS(=O)(=O)c1ccc(F)cc1F)N1CCCCC1 | 3.8 | 5.6 | nt | nt | nt
CCC(=O)N1CCc2cc(S(=O)(=O)CCC(=O)Nc3cccc(C)n3)ccc21 | 4.4 | 3.6 | -0.8% | -0.2% | 2.6%
COc1ccccc1C(=O)NC(=O)COC(=O)Cn1cnc2c1c(=O)n(C)c(=O)n2C | -5.7 | 8.7 | nt | nt | nt
COc1ccc(C(=O)NC(=S)Nc2cccnc2)cc1[N+](=O)[O-] | 9.7 | 5.6 | ? | -10.8% | -3.5%
Cc1cccc(N2CCN(C(=O)CCCOc3ccccc3)CC2)c1C | 9.5 | -0.1 | 21.2% | -6.9% | -6.5%
CCOC(=O)C(=Cc1ccc(-n2cncn2)cc1)C(=O)OCC | 6.0 | -3.1 | ? | -93.1% | 5.0%
CC(NC(=O)COc1ccccc1)C(=O)NCc1ccccc1Cl (stereo unspecified) | 2.0 | 9.8 | nt | nt | nt
CCC/C=N/Nc1nc2ccccc2s1 | -7.4 | -8.9 | 11.2µM* | ? | -7.8%
O=C(NC(=S)Nc1ccccc1N1CCOCC1)c1ccc(Br)cc1 | -27.8 | -21.2 | nt | nt | -1.2%
CC(C)OCCCn1c(=S)[nH]c2ncccc2c1=O | 3.3 | 3.6 | 8.91µM* | ? | -1.4%
CCN1CCN(C(=O)c2ccc3c(=O)n(CCC4=CCCCC4)c(=O)[nH]c3c2)CC1 | -10.2 | -7.6 | ? | 16.3% | 18.3%
CN1CCN(c2nc(-c3ccco3)cc(C(F)(F)F)n2)CC1 | -17.8 | -6.9 | -32.8% | -1.8% | -1.1%
C(=C\c1ccccc1)/C=N/Nc1nc2ccccc2s1 | 3.2 | 4.0 | 7.94µM* | ? | 0.4%
Cc1ccsc1/C=N/NC(=O)c1cc(-c2ccncc2)nc2ccccc12 | -9.9 | -24.6 | 1.78µM* | 8.91µM* | -15.4%
N#Cc1c(NC(=O)c2ccc(Cn3cc(Br)cn3)o2)sc2c1CCCCCC2 | 13.1 | 1.1 | 5.62µM* | -10.3%[0.365 µM] | 9.7%
Cc1cc(Br)cn2c(Cc3cccc(F)c3)c(-c3ccc(C#N)cc3)nc12 | 8.9 | -0.2 | nt | nt | nt
COC(CC(=O)NNC(=S)Nc1ccc(Cl)cc1)OC | -1.9 | -4.6 | ? | ? | nt
COc1ccc(C2CC(C(F)(F)F)n3nc(C(=O)NCc4c(C)nn(C)c4C)c(Cl)c3N2)cc1 (stereo unspecified) | -1.5 | -0.6 | -3.0% | 22.4µM* | -18.3%
SMILES | CtBP-E1A inh | Six1-Eya2 blk | RORg inh | VP16 counter | PKM2 act
O=C(COc1ccccc1Cl)NNC(=O)c1ccc2c(=O)n3c(nc2c1)CCC3 | ? | -20.2 | nt | nt | nt
O=C(Nc1ccc(Cl)cc1C(=O)Nc1ccccn1)c1ccco1 | 5.6 | 4.1 | 12.6µM* | ? | 3.6%
O=C(Nc1ccc(NC(=O)c2ccco2)cc1)c1ccc2c(c1)OCO2 | 0.0 | 16.3 | 22.4µM* | ? | -20.7%
O=C(CCCN1C(=O)NC2(CCCC2)C1=O)NCc1ccccc1 | 0.0 | 8.4 | nt | nt | nt
CN(C)c1ccc(NC(=S)N2CCN(c3ncc(C(F)(F)F)cc3Cl)CC2)cc1 | -8.2 | -10.1 | 10µM* | ? | -4.1%
C/C(=N\NC(=O)c1ccc(Cl)c(Cl)c1)c1ccc(Br)s1 | -4.7 | 1.8 | 0.631µM* | 0.631µM* | -1.6%
Cc1cccc(C)c1NCc1n[nH]c(=S)n1-c1ccccc1 | 9.7 | -2.8 | 2µM* | ? | -6.7%
NC(=O)CC(NC(=O)Cc1ccc(Br)cc1)c1ccc(NCCc2ccc(F)cc2)c([N+](=O)[O-])c1 (stereo unspecified) | nt | -5.9 | 24.6% | -1.3% | ?
COc1ccc(-n2c(-c3ccc(Cl)cc3Cl)n[nH]c2=S)c(OC)c1 | 1.0 | -0.8 | 3.98µM* | 6.31µM* | 1.0%
CN(Cc1ccccc1)S(=O)(=O)c1ccc(NC(=S)NC(=O)C(C)(C)C)cc1 | 17.7 | -14.4 | 12.6µM* | ? | 1.1%
CCCCOc1ccc(NC(=S)Nc2cc(C)nc(SCCCC)n2)cc1 | 21.1 | 4.4 | 1.41µM* | 1µM* | -14.2%
N#Cc1ncc(-c2ccc3c(c2)OCCOCCOCCOCCO3)nc1C#N | -3.5 | 4.2 | 12.6µM* | ? | -0.9%
COc1ccc(/C=C2\CCc3ccccc3C2=O)cc1OC | -21.4 | -12.1 | 43.6% | -10.0% | 1.7%
CC1CN(C(=S)Nc2ccccc2)N(c2ccccc2)C1 (stereo unspecified) | 2.0 | -1.3 | 11.2µM* | -12.1% | 1.5%
Cc1ccc(C(c2nnnn2CCc2ccccc2)N2CCSCC2)cc1 (stereo unspecified) | 0.7 | -8.2 | 24.6% | -3.1% | -24.2%
CCCn1nnnc1NC(=O)CSc1ccc(Cl)cc1 | 9.0 | -4.6 | 0.891µM* | 2.24µM* | -3.1%
CSc1cccc(NC(=S)Nc2cc(C)ccc2C)c1 | -4.5 | -2.9 | 11.2µM* | ? | -4.8%
O=C(c1ccc(Cl)c(NC2=NC3CS(=O)(=O)CC3S2)c1)N1CCN(c2ccc(F)cc2)CC1 (stereo unspecified) | -6.7 | -9.2 | -8.9% | 0.1% | nt
COc1cc2[nH]c(=S)n(N(C(C)=O)C(C)=O)c(=O)c2cc1OC | 5.8 | -0.7 | 14.6% | 2.1% | -0.7%
O=C(O)c1ccc2c(c1)C(=O)N([C@H](Cc1ccc(-c3ccccc3)cc1)C(=O)O)C2=O | nt | nt | 1.4% | 4.0% | nt
Cc1cc(OCC(=O)Nc2ccncc2)cc(C)c1Br | 4.0 | 6.8 | 0.0% | 11.2µM* | 3.3%
CCOC(=O)N/N=C/c1cn(CCCOc2ccc(C)cc2)c2ccccc12 | -4.0 | 4.1 | 1.41µM* | 1.78µM* | 1.4%
CCc1c(C)sc(NC(=S)Nc2nc(C)cc(C)n2)c1C(=O)OC | -0.1 | -2.5 | -39.9% | 7.4% | 0.6%
O=[N+]([O-])c1ccc(/C=N/Nc2nc(N3CCCCC3)nc(N3CCCCC3)n2)cc1 | nt | -1.4 | -13.3% | -9.3% | -7.2%
ClC1(CNc2ccccc2)CCN(Cc2ccccc2)CC1 | -13.2 | -27.9 | nt | nt | nt
CCCCn1c(SCC(=O)Nc2cc(C)on2)nc2c1c(=O)n(C)c(=O)n2C | 4.1 | 2.9 | ? | -15.4% | 20µM*
CC(C)(C)c1ccc(C(=O)N/C(N)=N/c2nc3ccccc3o2)cc1 | 6.2 | 3.6 | 1.0% | 0.4% | -3.3%
